MCF10A rerep = inducers of DNA re-replication in MCF 10A breast cells; MCF 10A DNA re-replication, Hoechst nuclear intensity, 48 h; Potency, µM (titrated, usually from 46.1 µM), without a hit: at the top dose activity, positive = re-replication, hits mostly activators; hit rate 2.9% among 350,000; AID 624296; note: potency is the fitted concentration of half-maximal effect; % of control where 0% means no effect; nearly all actives have a fitted effect of over 50% in size
hERG WT inh = blocks the wildtype human KCNH2 potassium channel; U2OS, BacMam KCNH2, thallium flux FluxOr; hits give low values; activity change, % at 1.84 µM; hit rate 0.37% among 340,000;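 active = maximum activity change below -70%; inconclusive = maximum activity change between -70% and -50%; inactive = maximum activity change above -50%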; note: % is set by controls: 0 for no effect and ±100 for the full control effect
Target sequence (Q12809 whole entry, looked up): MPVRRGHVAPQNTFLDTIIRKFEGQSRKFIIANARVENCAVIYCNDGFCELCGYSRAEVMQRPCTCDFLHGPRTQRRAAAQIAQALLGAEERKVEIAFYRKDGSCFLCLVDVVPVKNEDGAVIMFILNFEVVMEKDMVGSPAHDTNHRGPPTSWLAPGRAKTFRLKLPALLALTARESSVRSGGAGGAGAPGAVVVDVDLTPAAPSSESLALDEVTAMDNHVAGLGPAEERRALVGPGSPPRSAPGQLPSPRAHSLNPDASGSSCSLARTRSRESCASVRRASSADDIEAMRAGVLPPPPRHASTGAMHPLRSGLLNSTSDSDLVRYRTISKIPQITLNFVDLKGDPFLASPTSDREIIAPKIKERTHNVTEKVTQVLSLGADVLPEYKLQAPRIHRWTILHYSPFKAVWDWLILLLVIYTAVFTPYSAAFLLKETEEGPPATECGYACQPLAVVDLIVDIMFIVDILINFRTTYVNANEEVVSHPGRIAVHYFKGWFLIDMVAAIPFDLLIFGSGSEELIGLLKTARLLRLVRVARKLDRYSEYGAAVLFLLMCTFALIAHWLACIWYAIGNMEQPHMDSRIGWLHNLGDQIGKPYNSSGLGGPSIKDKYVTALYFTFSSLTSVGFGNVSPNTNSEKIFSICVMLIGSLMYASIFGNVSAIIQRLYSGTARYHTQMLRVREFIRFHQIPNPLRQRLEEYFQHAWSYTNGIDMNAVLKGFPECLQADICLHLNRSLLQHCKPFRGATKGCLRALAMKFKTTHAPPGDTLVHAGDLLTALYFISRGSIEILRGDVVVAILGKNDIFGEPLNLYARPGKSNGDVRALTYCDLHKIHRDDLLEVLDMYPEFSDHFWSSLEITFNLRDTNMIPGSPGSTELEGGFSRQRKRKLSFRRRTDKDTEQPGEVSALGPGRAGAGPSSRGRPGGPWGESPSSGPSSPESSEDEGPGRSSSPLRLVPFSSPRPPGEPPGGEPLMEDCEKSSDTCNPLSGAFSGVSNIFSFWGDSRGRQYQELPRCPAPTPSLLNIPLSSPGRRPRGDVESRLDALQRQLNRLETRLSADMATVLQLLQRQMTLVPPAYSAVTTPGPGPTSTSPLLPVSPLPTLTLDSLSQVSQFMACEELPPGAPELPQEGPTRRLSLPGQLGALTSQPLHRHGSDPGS
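U2OS cells transduced with wild-type KCNH2 virus are loaded with FluxOr dye for 45 min, and thallium flux is measured in kinetic reads before and after stimulation buffer. Rate constants are normalized to DMSO controls.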
SW480 rerep = inducers of DNA re-replication in SW480 colon cancer cells. SW480 DNA re-replication, Hoechst DNA content imaging, 48 h. Potency, µM (doses to about 46.1 µM), for inactives: at the top dose re-replication activation, most hits filed as activators. hit rate 1.8% among 340,000; note: potency is the fitted concentration of half-maximal effect; % of control where 0% means no effect; nearly all actives have a fitted effect of over 55% in size
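DNA re-replication was detected as more nuclei of elevated Hoechst intensity after 48 hr exposure to compound (23 nL pinned per well of 250 cells).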
KCNH2 3.1 block = inhibitors of human KCNH2 3.1 potassium channel isoform. U2OS KCNH2 3.1, thallium flux FluxOr; hits give low values. activity change, % (tested at about 1.8 µM). hit rate 0.95% among 340,000;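 active = maximum activity change below -70%; inconclusive = maximum activity change from -70% to -50%; inactive = maximum activity change above -50%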;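 note: thallium influx rate constant from kinetic fluorescence after stimulation buffer; % is set by controls: 0 for no effect and ±100 for the full control effect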
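U2OS cells transduced with KCNH2 3.1 mutant virus (1.77 x 10^8 /mL, 4 h), plated overnight at 37 C, loaded 45 min with FluxOr dye plus Red40 quencher. Thallium flux rate constant from kinetic reads after stimulation buffer, normalised to controls.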
KB-3-1 cytotox = KB-3-1 parental cell cytotoxicity | KB-3-1 viability, CellTiter-Glo ATP luminescence, 72 h | Potency, µM (top dose mostly 46.1 µM), usual class: cytotoxic | hit rate 1.4% among 400,000; note: potency is the fitted concentration of half-maximal effect; % is set by controls: 0 for no effect and ±100 for the full control effect; nearly all actives have a fitted effect of over 60% in size
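KB-3-1 parental drug-naive adenocarcinoma cells in DMEM/10% FBS, incubated 72 h at 37 C with pin-transferred compounds across a concentration series. Viability by CellTiter-Glo luminescence; concentration-response curves fitted after normalization.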
KB-V1 cytotox = kills drug-selected multidrug resistant KB-V1 cells; KB-V1 MDR cells viability, CellTiter-Glo, 72 h; AID 1347076; Potency, µM (doses to about 46.1 µM), usual class: cytotoxic; hit rate 3.4% among 400,000; note: potency is the fitted concentration of half-maximal effect; % is set by controls: 0 for no effect and ±100 for the full control effect; nearly all actives have a fitted effect of over 60% in size
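Cytotoxicity toward P-gp-expressing KB-V1 cells was determined as loss of CellTiter-Glo luminescence after 72 h at 37 degrees C. Compounds were tested in quantitative HTS format across a concentration range, with curves fitted to normalized data.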
The depositor's hits bear a star; i = inactive; u = inconclusive; x = no result given. Most compounds without a hit are left out; they make up all but 7.6% or so of the library. Unless noted, calls come from the whole dose curve; as a rule, active = well fitted curve in the direction sought with a large enough effect; inconclusive = small, poorly fitted or top-dose-only effect, or another doubt; inactive = no such curve, though single readings can be large; an effect the other way counts as inactive or inconclusive.

SMILES	MCF10A rerep	hERG WT inh	SW480 rerep	KCNH2 3.1 block	KB-3-1 cytotox	KB-V1 cytotox
CC(=O)c1ccc(NC(=O)CN2C(=O)/C(=C/C=C/c3ccccc3)SC2=S)cc1	10.3µM*	-2.1	-7.7%	13.8	i	i
CC(=O)c1c(C)[nH]c(C(=O)OCC(=O)NCc2ccc(Cl)cc2)c1C	u	-3.6	-38.8%	3.1	u	i
CCCC(=O)N(c1ccc2oc(C)c(C(C)=O)c2c1)S(=O)(=O)c1ccc(CC)cc1	x	x	x	x	3.66µM*	2.91µM*
CCCCn1c(=O)[nH]c(=O)c2c1nc(-c1ccc(OCCC)c(OCC)c1)n2CCOC	23.1µM*	-6.8	6.4%	-0.3	i	i
COc1cc2c(cc1OC)CN(CC(=O)Nc1ccc3c(c1)OC(F)(F)O3)CC2	19.1%	-2.6	-0.9%	5.9	i	13µM*
Cc1noc(C(=O)Nc2ccc3c(c2)OCO3)c1Cl	0.3%	-5.4	3.2%	22.3	i	i
CC(C)(C)C1CCC(OCC(O)CN2CCN(c3ccccn3)CC2)CC1 (stereo not drawn)	u	53.6	7.9%	9.3	u	16.4µM*
O=C(N/N=C/c1cn(-c2ccccc2)nc1-c1cccs1)c1ccc(Cl)cc1	u	1.4	0.9%	-42.2	u	14.6µM*
N#C/C(=C\c1ccncc1)c1nc2ccccc2o1	14.6µM*	33.1	-42.7%	7.6	i	i
Cc1ccc(CNn2cnnc2SCc2ccc(F)cc2)cc1	4.1%	3.6	5.8%	2.5	u	14.6µM*
CCCCN(C)Cc1c(O)ccc2c(=O)c(-c3ccccc3OC)coc12	-4.5%	2.4	0.2%	-5.1	i	i
CN(C)CCCN(C(=O)c1cc2cc([N+](=O)[O-])ccc2s1)c1nc2cc3c(cc2s1)OCCO3	u	-4.2	10.3µM*	-20.7	u	18.4µM*
C=CCN(c1ccccc1)S(=O)(=O)c1cccc(C(=O)NC2CCN(Cc3ccccc3)CC2)c1	u	5.5	u	7.9	20.6µM*	u
COc1cccc(/C=C/C(=O)Nc2cc(S(=O)(=O)N3CCOCC3)ccc2OC)c1	-0.6%	-5.9	-1.7%	9.1	i	i
CCc1noc(C)c1C(=O)Nc1nc(-c2ccc(OC)cc2)cs1	24.6%	-3.9	18.4µM*	0.2	i	i
COc1cc(OC)c(/C=C/c2nc3ccccc3o2)c(OC)c1	x	x	x	x	u	i
COc1ccc(C2=NN(S(=O)(=O)c3ccccc3)C(c3ccccc3)C2)cc1 (stereo not drawn)	-2.6%	-8.6	u	-3.0	i	u
Cc1cccc(OCCNC(=O)c2cccc(Oc3ccc(C(F)(F)F)cc3[N+](=O)[O-])c2)c1	-2.3%	-19.8	2.9%	-7.6	18.4µM*	9.2µM*
C1=Cc2ccccc2/C1=C\c1cc[cH-]c1.[Fe+2].c1cc[cH-]c1	x	x	x	x	i	u
CCOC(=O)c1c(C(=O)OCC)c(C)n(CCc2ccc(OC)c(OC)c2)c1C	4.0%	11.8	9.2µM*	-0.9	i	i
COc1cccc(C(=O)NC(=S)N2CCN(c3ccc(C(F)(F)F)cc3[N+](=O)[O-])CC2)c1	-6.2%	-3.0	-13.5%	3.5	i	u
Cc1ccc(N2CCN(C(=O)c3ccccc3NC(=O)c3ccccc3C(=O)O)CC2)cc1	0.9%	-71.7*	0.0%	-9.2	i	i
CCn1c(SCC(=O)Nc2oc(-c3ccccc3)c(-c3ccccc3)c2C#N)nnc1-c1ccncc1	23.1µM*	-10.1	9.3%	-32.2	i	i
Clc1ccc(N=NN2CCOCC2)cc1	u	2.9	-73.7%	9.2	i	i
O=C(CCC1N=C2c3ccccc3N=C(SCc3ccc(F)cc3)N2C1=O)NCc1ccco1 (stereo not drawn)	6.1%	2.2	0.4%	1.5	i	i
CCc1c(C(=O)NCCc2cccc(C)c2)[nH]c(C)c1C(C)=O	u	0.1	18.1%	-14.0	u	11.6µM*
COc1cc(Cl)c(NC(=O)c2cc(CN3CCCC3)on2)c(OC)c1	x	x	x	x	i	i
CCOc1ccc(-n2nc3ccc(N)cc3n2)cc1	18.4µM*	-2.0	u	-7.9	i	i

From PubChem
